# Measurements from PubChem BioAssay AID602429 (Sanford-Burnham Center for Chemical Genomics, 2012).
# Hit rate of the full screen: of about 360,000 compounds, about 1,200 (0.33%) were called active. Rule as the data show it: active = inhibition above about 37%; inactive = the rest. Shown is part of a subset that was picked to be rich in actives.
# Biological target: Small ubiquitin-related modifier 1 (Homo sapiens) (UniProt P63165)
# Experiment: SUMO1 binding to interaction partners, disruption – biochemical, uHTS, primary screen (AID 602429)
# Conditions: SUMO1 binding to a labelled peptide, TR-FRET, 1 h; at 20 µM; active compounds read high
# Sequence of Small ubiquitin-related modifier 1 (Homo sapiens) (P63165 whole entry, looked up): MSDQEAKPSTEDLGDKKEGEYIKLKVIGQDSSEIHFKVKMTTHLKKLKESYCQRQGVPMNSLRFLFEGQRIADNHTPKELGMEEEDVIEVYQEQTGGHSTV
row,Structure (SMILES),inhibition
1,COC(=O)C1=C(c2cc3ccccc3s2)C[C@@H]2CC[C@H]1N2C(=O)NCc1cccc2ccccc12,5.43% (inactive)
2,COc1ccc(N2C(=O)/C(=C/c3ccco3)C(=O)NC2=S)cc1,88.7% (active)
3,C=C(C)C1(CCCC)C(=O)NC(=S)NC1=O,6.06% (inactive)
4,CCCn1c(C(=O)c2ccccc2OC)nc2ccccc21,-1.49% (inactive)
5,C[C@H]1CN([C@@H](C)CO)C(=O)CCCn2nncc2CO[C@H]1CN(C)C(=O)Oc1cccc2ccccc12,0.0734% (inactive)
6,Cc1nn(Cc2ccccc2Cl)c(Cl)c1C(=O)OC(C(=O)NC(N)=O)C(C)C (stereo not given),-1.52% (inactive)
7,CC(=O)N(C1=NCCCS1)c1ccccc1F,-2.29% (inactive)
8,CCCCCn1c(=O)c(C(=O)Nc2c(C)n(C)n(-c3ccccc3)c2=O)c(O)c2ccccc21,4.99% (inactive)
9,O=C1NC(=O)C(CCOc2ccccc2)(CCc2ccccc2)C(=O)N1,-4.22% (inactive)
10,COc1cccc(N2C(=O)NC(=O)/C(=C\c3ccc([N+](=O)[O-])s3)C2=O)c1,38.1% (active)
